TDP1 cell noCPT – qHTS for Inhibitors of human tyrosyl-DNA phosphodiesterase 1 (TDP1): qHTS in cells in absence of CPT; DT40 Tdp1-/- hTDP1 cells, no CPT, ATP luminescence, 48 h; Potency, µM (titrated, usually from 46.2 µM), for inactives: at the highest dose activity change, negative = growth inhibition, most hits filed as inhibitors; hit rate 15% among 420,000; AID 686978, 2013; note: nearly all actives have a fitted effect of over 55% in size
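Camptothecin absent (DMSO only). Human TDP1-complemented DT40 knockout cells, 400 cells/well, 37 °C for minimum 48 hr; ATP measured via CellTiter-Glo, 30 min dark incubation, luminescence.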
TDP1 inh – blocks human tyrosyl-DNA phosphodiesterase 1; Q9NUW8; recombinant TDP1, AlphaScreen DNA substrate cleavage; Potency, µM (titrated, usually from 130 µM), for the others: top-dose activity change, negative = inhibition, most hits filed as inhibitors; hit rate 0.28% among 350,000; AID 485290; note: nearly all actives have a fitted effect of over 40% in size
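Recombinant E. coli-expressed Tdp1 (1 nM) preincubated with compound 15 min at RT, then 5'-biotin/3'-phosphotyrosine-FITC DNA substrate (15 nM) added for 5 min. AlphaScreen beads (10 ug/ml) added, 10 min RT; tyrosine-FITC cleavage read as signal loss.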
Gal4-VP16 FLuc – counter-screen for ROR gamma inhibitors: Gal4-VP16 reporter. Drosophila S2 Gal4-VP16 UAS-luciferase, luminescence, 20 h. Potency, µM (highest dose often 53.6 µM), for the others: at the highest dose activity, negative = inhibition, actives largely listed as inhibitors. hit rate 3.5% among 310,000. AID 2546;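 note: Gal4-VP16 expression switched on by copper sulfate through the metallothionein promoter; nearly all actives have a fitted effect of over 50% in size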
RORgamma inh – ROR gamma (mouse) transcription inhibition. P51450. Drosophila S2 Gal4-RORgamma UAS-luciferase reporter, 20 h. Potency, µM (series often up to 53.6 µM), for the others: top-dose activity change, negative = inhibition, actives largely listed as inhibitors. hit rate 5.4% among 310,000. AID 2551; note: nearly all actives have a fitted effect of over 60% in size
Target sequence (P51450 whole entry, looked up, the tested form may be a part): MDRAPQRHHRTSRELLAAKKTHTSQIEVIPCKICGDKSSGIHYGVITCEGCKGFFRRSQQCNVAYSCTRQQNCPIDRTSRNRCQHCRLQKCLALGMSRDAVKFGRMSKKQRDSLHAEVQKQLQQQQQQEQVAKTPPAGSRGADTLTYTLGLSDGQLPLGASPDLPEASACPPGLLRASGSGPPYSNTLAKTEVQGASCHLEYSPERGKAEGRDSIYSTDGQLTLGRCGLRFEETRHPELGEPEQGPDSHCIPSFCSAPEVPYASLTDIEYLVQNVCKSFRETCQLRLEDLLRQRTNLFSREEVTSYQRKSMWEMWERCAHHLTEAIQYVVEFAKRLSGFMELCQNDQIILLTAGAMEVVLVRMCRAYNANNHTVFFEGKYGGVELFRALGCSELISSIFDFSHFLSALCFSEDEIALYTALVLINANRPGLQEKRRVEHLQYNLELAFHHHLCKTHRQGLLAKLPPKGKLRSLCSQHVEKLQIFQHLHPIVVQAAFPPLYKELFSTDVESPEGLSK
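In this cell-based reporter format, copper sulfate (700 uM final) drives Gal4–ROR gamma fusion expression from a metallothionein promoter in Drosophila Schneider cells; compounds preincubated 1 hr, reporter read after 20 hr at ambient temperature.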
TDP1 cell CPT – growth inhibition of DT40 Tdp1-/-;hTDP1 cells with camptothecin (screen for TDP1 inhibitors); Potency, µM (series often up to 46.2 µM), for the others: at the top dose activity change, negative = growth inhibition, actives largely listed as inhibitors; chicken DT40 Tdp1-/-;hTDP1 cells + 20 nM CPT, ATP luminescence, 48 h; hit rate 12% among 420,000; note: nearly all actives have a fitted effect of over 55% in size
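Chicken DT40 Tdp1-/- cells complemented with human TDP1, 400 cells/well, exposed to compounds plus 20 nM camptothecin for at least 48 h at 37 C; viability read as ATP content by CellTiter-Glo luminescence.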
Starred values were filed as active, the others as inactive; ? = inconclusive; . = no result shown; [ ] = another dose, or the depositor's remark. Sampled rows, rich in hits. Any-hit rate of the full collection: about 19%. Calls come from the whole dose curve; as a rule, active = well fitted curve in the direction sought with a large enough effect; inconclusive = small, poorly fitted or top-dose-only effect, or another doubt; inactive = no such curve, though single readings can be large; an effect the other way counts as inactive or inconclusive. % is set by controls: 0 for no effect and ±100 for the full control effect; potency is the fitted concentration of half-maximal effect.

SMILES | TDP1 cell noCPT | TDP1 inh | Gal4-VP16 FLuc | RORgamma inh | TDP1 cell CPT
CC1CC(C)CN(S(=O)(=O)c2cccc(C(=O)N3CCN(c4ccc(F)cc4)CC3)c2)C1 (centres undefined) | 21µM* | 2% | . | . | ?
Cn1c(N)c(C(=O)COC(=O)CNS(=O)(=O)c2cccc(Cl)c2)c(=O)n(C)c1=O | 9% | 6% | 0% | -1% | 3%
CCOc1cc(C)nc(N2CCN(C3CCCCC3)CC2)n1 | -16% | 7% | -1% | -3% | -44%
O=C(COc1ccccc1[N+](=O)[O-])Nc1ccc(N2CCN(C(=O)c3cccs3)CC2)cc1 | 6.5µM* | 5% | -16% | 35% | 4.6µM*
CC(=O)c1cccc(NC(=O)c2cc(-c3cccs3)on2)c1 | -28% | 6% | -6% | -39% | -26%
CCCCCCCC[N+](CCCCCCCC)(CCCCCCCC)CCCCCCCC | . | 0% | 2µM* | 4.5µM* | .
CCOC(=O)CSc1nc2ccccc2c(=O)n1CCc1ccc(OC)c(OC)c1 | 12µM* | -1% | . | . | 13µM*
CN(C)CCCN(C(=O)c1ccc(S(=O)(=O)N2CCCCC2)cc1)c1nc2cc3c(cc2s1)OCO3 | ? | 6% | -16% | -38% | 23µM*
CCOC(=O)c1c(C)[nH]c(C)c1S(=O)(=O)N1CCCC(C(=O)Nc2cccc(C)n2)C1 (centres undefined) | -6% | 5% | . | . | -25%
CN(C)S(=O)(=O)c1ccc(C(=O)Nc2ccccc2C(=O)O)cc1 | 4% | 5% | -8% | -45% | 0%
NC(=O)N/N=C\c1ccc([N+](=O)[O-])o1 | . | -10%[56.1 µM] | -7%[17 µM] | ? | .
Cc1ccc(CSCC(=O)NCc2ccc(F)cc2)cc1 | 1% | 2% | 3% | 7% | 1%
Cc1ccccc1Nc1c(-c2ccsc2)nc2c(C)cccn12 | 21µM* | 5% | . | . | 16µM*
CC[C@@H](NCCCn1cnc2c(SC)ncnc21)c1ccccc1 | ? | . | . | . | 16µM*
c1ccc(CSCc2cn3ccccc3n2)cc1 | ? | -4% | -19% | 13µM* | 5%
CNc1ccc(Br)cc1C(O)c1ccccc1 (centres undefined) | 1% | 7% | ? | 13µM* | 1%
COc1cc(N2C(=O)CSC23C(=O)N(C)c2ccccc23)cc(OC)c1OC (centres undefined) | . | 6% | . | . | .
C/C(CC(=O)Nc1c(C)cc(C)cc1C)=N\NC(=O)OC(C)(C)C | -4% | 5% | 22% | -10% | -13%
O=C(O)CCCC(=O)Nc1nc(-c2ccccc2)cs1 | -8% | 1% | ? | -11% | 1%
COC(=O)CCSc1cc(NCCCOC(C)=O)c([N+](=O)[O-])c2nonc12 | 5µM* | 4% | . | . | 5µM*
CCOC(=O)C1(Cc2cccc(OC)c2)CCN(Cc2ccc(OC)c(OC)c2)CC1 | 21µM* | 0% | 1% | 43% | ?
O=C(COc1ccc(F)cc1)Nc1ccc2nc(SCc3ccccc3)sc2c1 | ? | 3% | . | . | ?
COc1cccc(NC(=O)Nc2nnc(Cc3ccccc3F)s2)c1 | 23µM* | . | -16% | -4% | ?
CC1(C)CN(O)CCN1O | 1% | 8% | 13% | -15% | 2%
Cc1cc(C)c(NC(=O)C2=COCCO2)c(C)c1 | -8% | -6%[0.505 µM] | . | . | 2%
SMILES | TDP1 cell noCPT | TDP1 inh | Gal4-VP16 FLuc | RORgamma inh | TDP1 cell CPT
CCOC(=O)CNC(=O)CN1C(=O)CC(c2ccco2)Sc2ccccc21 (centres undefined) | 3% | . | 15% | 17% | 3%
Cc1[nH]c(N=Nc2ccccc2)nc1N=Nc1ccccc1 | 5.8µM* | 12% | -18% | -23% | 5.8µM*
CC(=O)Nc1sc(C)c(C)c1C(=O)OC(C)C | ? | -2% | 1% | 1% | ?
CCOCCCNC(=O)c1ccc(-n2c(-c3ccccc3)cc3c2CCCC3)cc1 | 8.2µM* | 6% | . | . | 9.2µM*
CCOC(=O)c1[nH]c(C)c(C(=O)N2CCN(c3ccc(OC)cc3)CC2)c1C | ? | 1% | -1% | 19% | -21%
O=[N+]([O-])c1cc(-c2csc(NCCc3nc4cc(Cl)c(N5CCCCC5)cc4n3CCCO)n2)ccc1Cl | 16µM* | . | . | . | ?
CC(=O)Nc1cccc(C(=O)/C=C/c2ccc(/C=C/C(=O)c3cccc(NC(C)=O)c3)cc2)c1 | . | 3% | ? | 10µM* | .
O=S(=O)(c1cnccc1N1CCN(/N=C/c2ccc(Cl)cc2)CC1)N1CCCCC1 | ? | 7% | 7% | -7% | ?
COc1cc(NC(=O)c2cccnc2SC)cc(OC)c1OC | 2% | 3% | 2% | -1% | 13%
COC(=O)C1=C(C)N(Cc2ccccc2)C(=NCCc2ccccn2)N[C@H]1c1cccc(C(F)(F)F)c1 | 15µM* | 1% | -18% | ? | 7.3µM*
Cc1nn(-c2ccccc2)c(Cl)c1/C=N/NC(=O)c1ccccc1F | ? | 3% | 8% | -9% | -25%
COc1ccc(-c2cc(=O)oc3cc(OCC(=O)Nc4ccccn4)ccc23)cc1 | ? | 0% | -17% | 3% | 16µM*
Cc1ccc(NS(=O)(=O)c2ccc(OCC(=O)NCc3ccncc3)cc2)cc1 | -9% | 3% | -1% | 28% | -3%
COc1cccc(NC(=S)N(CCCN2CCCC(C)C2)Cc2cccs2)c1 (centres undefined) | ? | -1% | 5% | -15% | ?
COc1cc2c(cc1OC)CN(C(=O)c1cc(S(=O)(=O)N3CCOCC3)ccc1Cl)CC2 | 21µM* | 3% | 3% | 0%[10 µM] | ?
Cn1c2c(c(=O)n(C)c1=O)C(C(F)(F)F)(C(F)(F)F)N=C(C1CCCCC1)N2 | 26µM* | 5% | 0% | 25% | 18µM*
CC1CC(C)CN(c2nc3c(c(=O)n(C)c(=O)n3C)n2CCSc2ncccn2)C1 (centres undefined) | ? | 1% | 14% | -44% | ?
CCOC(=O)C1(CCOc2ccccc2)CCN(Cc2cccc3c2OCO3)CC1 | 15µM* | 1% | 1% | 34% | 23µM*
O=C(Nc1ccc(Br)cc1)C1CCCN1S(=O)(=O)c1cccs1 (centres undefined) | 13µM* | 3% | 9% | 32% | 21µM*
Cc1ccccc1Cn1c(=O)n(CCC(=O)NCc2ccc3c(c2)OCO3)c(=O)c2ccccc21 | ? | 5% | -4% | 11% | ?
O=C(NCC1CCCN1S(=O)(=O)c1ccccc1)C(=O)NC1CC1 (centres undefined) | -6% | . | . | . | 0%
COc1cc(/C=C2/C(=O)c3cccc([N+](=O)[O-])c3C2=O)c(Br)cc1O | 5.2µM* | 1% | 35µM* | ? | 6.5µM*
CC1=NN(c2ccccc2)C(=O)/C1=C\C=C\c1ccccc1 | 7.3µM* | 11% | ? | 8.9µM* | 4.6µM*
